Measured values as given in PubChem BioAssay AID1159580 (chemical genetic matrix, 2015).
Hit rate of the full screen: of about 5,500 compounds, about 2,000 (36%) were called active. Inconclusive results (about 18%) are left out. No stated cut-off is given here; in the data, active means normalized growth mostly below about 0.91 (no sharp cut-off); inconclusive means no clear call, values can overlap the other calls; inactive means mostly above about 0.92. The list shows a part of the results.

Experiment: chemical genetic growth profiling, strain panel (AID 1159580);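 further: tested at 20 µM; growth read once vehicle control cultures reached saturation at 30 °C; 1 = growth at the plate median or of vehicle wells; lower values mean less growth of the strain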
Conditions: S. cerevisiae deletion strains, growth OD

Measured: normalized growth

COc1cc(O)c2c(=O)c(-c3ccc(O)cc3)coc2c1
active: locus YBR021W, strain FUR4, hits give low values 0.832 | locus YDL134C, strain PPH21, hits give low values 0.859 | locus YDL192W, strain arf1, hits give low values 0.84 | locus YDR101C, strain arx1, hits give low values 0.873 | locus YDR318W, strain mcm21, hits give low values 0.886 | locus YDR502C, strain sam2, hits give low values 0.842 | locus YER155C, strain BEM2, hits give low values 0.891 | locus YER167W, strain BCK2, hits give low values 0.853 | locus YGL086W, strain mad1, hits give low values 0.881 | locus YGL248W, strain PDE1, hits give low values 0.874 | locus YGR078C, strain PAC10, hits give low values 0.835 | locus YGR135W, strain pre9, hits give low values 0.817 | locus YGR252W, strain gcn5, hits give low values 0.612 | locus YHR030C, strain SLT2, hits give low values 0.916 | locus YHR129C, strain ARP1, hits give low values 0.899 | locus YHR200W, strain rpn10, hits give low values 0.894 | locus YIL066C, strain RNR3, hits give low values 0.845 | locus YJL095W, strain BCK1, hits give low values 0.73 | locus YJR043C, strain POL32, hits give low values 0.771 | locus YJR075W, strain HOC1, hits give low values 0.859 | locus YKR001C, strain vps1, hits give low values 0.73 | locus YLR039C, strain RIC1, hits give low values 0.58 | locus YLR262C, strain YPT6, hits give low values 0.552 | locus YLR268W, strain sec22, hits give low values 0.866 | locus YLR330W, strain CHS5, hits give low values 0.872 | locus YLR342W, strain FKS1 (second series), hits give low values 0.701 | locus YLR371W, strain rom2, hits give low values 0.823 | locus YLR418C, strain cdc73, hits give low values 0.61 | locus YML032C, strain rad52, hits give low values 0.865 | locus YMR223W, strain ubp8, hits give low values 0.862 | locus YMR263W, strain SAP30, hits give low values 0.884 | locus YNL233W, strain BNI4, hits give low values 0.809 | locus YNL298W, strain CLA4, hits give low values 0.894 | locus YNL307C, strain MCK1, hits give low values 0.816 | locus YOL006C, strain TOP1, hits give low values 0.489 | locus YOL147C, strain pex11, hits give low values 0.877 | locus YOR144C, strain elg1, hits give low values 0.918 | locus YOR184W, strain ser1, hits give low values 0.756 | strain wtn01, hits give low values 0.841
inactive: locus YBR229C, strain ROT2, hits give low values 0.973 | locus YCL029C, strain bik1, hits give low values 0.952 | locus YDL035C, strain GPR1, hits give low values 0.89 | locus YDL074C, strain BRE1, hits give low values 0.782 | locus YDL101C, strain DUN1, hits give low values 0.942 | locus YDL185W, strain tfp1, hits give low values 0.972 | locus YDR162C, strain NBP2, hits give low values 0.853 | locus YDR388W, hits give low values 0.943 | locus YEL061C, strain CIN8, hits give low values 0.93 | locus YER110C, hits give low values 0.944 | locus YGL078C, strain dbp3, hits give low values 0.935 | locus YHR079C, strain IRE1 (second series), hits give low values 0.947 | locus YHR094C, strain hxt1, hits give low values 0.959 | locus YIL073C, strain SPO22, hits give low values 0.818 | locus YIL125W, strain kgd1, hits give low values 0.964 | locus YIR030C, strain dcg1, hits give low values 0.938 | locus YJL134W, strain LCB3, hits give low values 0.984 | locus YJL168C, strain set2, hits give low values 0.947 | locus YJL187C, strain SWE1 (second series), hits give low values 0.894 | locus YKL009W, strain mrt4, hits give low values 0.88 | locus YKL068W, hits give low values 0.969 | locus YKL085W, strain MDH1 (second series), hits give low values 0.948 | locus YKL085W, strain MDH1, hits give low values 0.948 | locus YKL190W, strain CNB1, hits give low values 0.961 | locus YLR058C, strain SHM2, hits give low values 0.913 | locus YLR102C, strain apc9, hits give low values 0.946 | locus YML016C, strain PPZ1, hits give low values 0.947 | locus YML124C, strain tub3, hits give low values 0.942 | locus YMR078C, strain ctf18, hits give low values 0.954 | locus YMR307W, strain GAS1, hits give low values 0.642 | locus YNL067W, strain RPL9B, hits give low values 0.891 | locus YNL128W, strain TEP1, hits give low values 0.96 | locus YNL153C, strain GIM3, hits give low values 0.941 | locus YNL250W, strain rad50, hits give low values 0.957 | locus YNL271C, strain bni1, hits give low values 0.94 | locus YNR052C, strain pop2, hits give low values 0.919 | locus YOL012C, strain htz1 1.29 | locus YOR061W, strain CKA2, hits give low values 0.936 | locus YOR069W, strain VPS5, hits give low values 0.94 | locus YOR136W, strain idh2, hits give low values 0.946 | locus YOR316C, strain cot1, hits give low values 0.945 | locus YPL055C, strain LGE1, hits give low values 0.791 | locus YPL241C, strain CIN2, hits give low values 0.97 | locus YPR119W, strain clb2, hits give low values 0.962 | locus YPR141C, strain kar3, hits give low values 0.967 | locus YPR163C, strain tif3, hits give low values 0.93 | locus YPR167C, strain met16, hits give low values 0.942
